Activity calls are given as the source filed them. How the calls were made is not given here.
Biological target: Estrogen receptor (Homo sapiens) (UniProt P03372)
Test: ERalpha ligand binders by competition, primary screen, cell-based, Cos7 ERalpha-GFP, flow cytometry (AID 1211);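 further: 0% = DMSO vehicle wells and 100% = no E2-Alexa633 signal left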
Settings: fluorescent ligand competition, stronger effect = higher value

Chain of Estrogen receptor (Homo sapiens) (P03372 whole entry, looked up): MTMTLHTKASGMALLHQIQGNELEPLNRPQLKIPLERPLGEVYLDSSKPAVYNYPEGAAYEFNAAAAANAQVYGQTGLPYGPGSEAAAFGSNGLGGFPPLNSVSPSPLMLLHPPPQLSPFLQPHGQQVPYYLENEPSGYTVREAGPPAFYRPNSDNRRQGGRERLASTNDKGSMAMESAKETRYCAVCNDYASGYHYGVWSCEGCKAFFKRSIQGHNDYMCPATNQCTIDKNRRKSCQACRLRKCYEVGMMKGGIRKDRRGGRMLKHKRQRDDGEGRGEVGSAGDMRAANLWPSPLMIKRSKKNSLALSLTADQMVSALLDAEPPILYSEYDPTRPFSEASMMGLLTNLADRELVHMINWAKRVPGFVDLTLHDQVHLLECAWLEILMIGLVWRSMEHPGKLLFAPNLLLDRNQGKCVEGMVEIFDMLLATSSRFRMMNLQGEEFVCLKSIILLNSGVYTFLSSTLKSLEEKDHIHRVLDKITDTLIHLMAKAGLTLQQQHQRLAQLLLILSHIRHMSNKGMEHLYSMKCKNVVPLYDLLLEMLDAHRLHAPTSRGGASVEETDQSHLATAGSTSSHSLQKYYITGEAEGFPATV

| Structure (SMILES) | inhibition of ligand binding (at 10 µM) | inhibition of ligand binding (binding inhibition, at 0.1 µM) |
| --- | --- | --- |
| Cc1nn(-c2ccccc2)c(Cl)c1/C=N/Nc1ccc(S(=O)(=O)Nc2ccccc2C(=O)O)cc1[N+](=O)[O-] | 38% (inactive) | 12% |
| CCOC(=O)c1c(NC(=O)CSc2nnc(-c3ccccc3)o2)sc(C(C)=O)c1C | 21% (inactive) | 33% |
| CCC1=NN2C(=N)/C(=C\c3ccc(SCc4ccco4)o3)C(=O)N=C2S1 | 22% (inactive) | 10% |
| Cc1ccccc1OCC1Cc2c(nc(N)c(C#N)c2N)O1 (configuration not stated) | 31% (inactive) | 13% |
| COc1ccc(NC(=O)C(NC(=O)c2ccc(=O)[nH]c2)c2ccc(C)cc2)cc1 (configuration not stated) | 4% (inactive) | 13% |
| COc1ccc(C2Nc3ccccc3C(=O)N2c2ccc(F)cc2)cc1CSc1ccccn1 (configuration not stated) | 10% (inactive) | 28% |
| COc1ccc(OC)c(/C=N/c2oc(-c3ccco3)c(-c3ccco3)c2C#N)c1 | 25% (inactive) | 19% |
| Cc1ccccc1Nc1nnc(SCC(=O)NCc2ccco2)s1 | 40% (inactive) | 11% |
| COc1ccc(C2CC(c3cccs3)=NN2c2ccc(C=O)cc2)cc1 (configuration not stated) | 58% (inactive) | 38% |
| CCOc1[nH]c(/N=C/c2ccco2)c(C#N)c1C#N | 21% (inactive) | 9% |
| CCCCCCNC(=O)c1cc(-c2ccco2)nc2ccccc12 | 40% (inactive) | 44% |

Reference: PubChem BioAssay AID1211 (NMMLSC, 2008)
